PubChem BioAssay (NCATS)
Calls of active or inactive are those of the source.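 Rule for the calls, unless noted: active = compounds whose dose series gives a full or clear partial fitted curve of increased nuclear translocation; inconclusive = weak partial curve or effect only at the top dose; inactive = no dose-dependent translocation response.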

Each compound was assayed against Glucocorticoid receptor (Homo sapiens) (UniProt P04150) (assay: GR-GFP Redistribution (AID 450)). Details: U2OS GR-GFP nuclear translocation, laser cytometry, 2 h.
Potency is the fitted concentration of half-maximal effect.

Glucocorticoid receptor (Homo sapiens), sequence (P04150 whole entry, looked up, the tested form may be a part): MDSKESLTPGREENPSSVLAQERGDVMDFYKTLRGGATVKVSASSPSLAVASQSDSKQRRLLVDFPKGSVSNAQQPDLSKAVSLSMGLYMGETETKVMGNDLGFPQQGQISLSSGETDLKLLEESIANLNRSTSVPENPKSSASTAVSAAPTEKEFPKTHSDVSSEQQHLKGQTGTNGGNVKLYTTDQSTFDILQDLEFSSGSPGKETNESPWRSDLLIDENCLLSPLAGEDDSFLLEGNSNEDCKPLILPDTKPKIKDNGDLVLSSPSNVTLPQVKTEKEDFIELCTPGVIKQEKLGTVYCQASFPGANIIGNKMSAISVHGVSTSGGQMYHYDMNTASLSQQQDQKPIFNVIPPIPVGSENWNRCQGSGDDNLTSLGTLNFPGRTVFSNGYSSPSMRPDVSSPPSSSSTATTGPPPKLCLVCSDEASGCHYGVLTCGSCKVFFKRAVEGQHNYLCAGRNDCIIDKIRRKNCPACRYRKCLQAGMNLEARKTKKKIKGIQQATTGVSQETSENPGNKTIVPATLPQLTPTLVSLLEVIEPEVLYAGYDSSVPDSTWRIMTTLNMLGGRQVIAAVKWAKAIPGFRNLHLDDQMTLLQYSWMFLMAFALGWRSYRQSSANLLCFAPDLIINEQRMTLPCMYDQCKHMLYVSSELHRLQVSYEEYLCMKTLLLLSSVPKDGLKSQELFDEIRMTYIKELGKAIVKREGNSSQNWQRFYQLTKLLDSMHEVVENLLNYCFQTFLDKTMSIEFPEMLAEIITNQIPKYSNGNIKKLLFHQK

Q: With `CN(C)Cc1ccccc1-c1ccc2ncnc(N(C)C)c2c1` as the compound, how does the Potency read?
A: > 46 µM (inactive)

Q: How did the Potency turn out when `COc1ccc2[nH]cc(CCNc3ncncc3-c3ccccc3C(F)(F)F)c2c1` was run?
A: > 46 µM (inactive)

Q: With `COc1cccc(Cn2c(=O)cnc3cnc(N(C)C)nc32)c1` as the compound, how does the Potency read?
A: > 9.22 µM (inactive)

Q: Which Potency does the source give for `CNc1ncncc1-c1ccccc1CN(C)C` here?
A: > 46 µM (inactive)

Q: With `CN(C)C(=O)c1ccc(-c2ccc3ncnc(Nc4ccc(F)cc4)c3c2)cc1` as the compound, how does the Potency read?
A: > 46 µM (inactive)

Q: `CN1CCN(c2nc(-c3ccoc3)nc3ccccc23)CC1` was tested. Which Potency did it give?
A: > 46 µM (inactive)

Q: Which Potency does the source give for `CN(C)c1nc(-c2cccc(NS(C)(=O)=O)c2)nc2ccccc12` here?
A: > 46 µM (inactive)

Q: Which Potency does the source give for `CN1CCN(c2nc(-c3cccnc3)nc3ccccc23)CC1` here?
A: > 46 µM (inactive)

Q: With `O=c1cnc2cnc(N3CCOCC3)nc2n1Cc1cccs1` as the compound, how does the Potency read?
A: > 9.22 µM (inactive)

Q: Which Potency does the source give for `COc1ccccc1CNc1ncncc1-c1ccccc1C(F)(F)F` here?
A: > 46 µM (inactive)

Q: `COc1ncc2nc(-c3cccs3)c(=O)n(CCC#N)c2n1` was tested. Which Potency did it give?
A: > 9.22 µM (inactive)

Q: How did the Potency turn out when `O=c1cc(-c2ccc(O)c(O)c2)oc2cc(O[C@@H]3O[C@@H](CO)[C@@H](O)[C@@H](O)[C@H]3O)cc(O)c12` was run?
A: > 46 µM (inactive)

Q: For `COc1ccccc1-c1nccc(N2CCN(C)CC2)n1`, which Potency is on record?
A: > 46 µM (inactive)

Q: `Cc1nc2cnc(N3CCOCC3)nc2n(CCc2ccccc2)c1=O` was tested. Which Potency did it give?
A: > 9.22 µM (inactive)

Q: With `COc1ccccc1CNc1ncnc2ccc(-c3ccc(C(=O)N(C)C)cc3)cc12` as the compound, how does the Potency read?
A: > 46 µM (inactive)

Q: With `c1ccc2c(NCCN3CCOCC3)nc(-c3ccoc3)nc2c1` as the compound, how does the Potency read?
A: > 46 µM (inactive)

The compounds below were run against Glucocorticoid receptor (Homo sapiens) (UniProt P04150) (assay: GR-EFC Redistribution (AID 451; calls by dose curve)). Details: CHO-K1 GR-EFC translocation, beta-gal luminescence, 2 h.
In short: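 CHO-K1 cells expressing nuclear EA and GR-ED fragments of b-gal; compounds titrated up to 46 uM final, 2 h at 37 C. GR nuclear translocation read as complemented b-gal luminescence after 1 h RT detection.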

Q: For `CN(C)Cc1ccccc1-c1ccc2ncnc(N(C)C)c2c1`, which Potency is on record?
A: > 46 µM (inactive)

Q: How did the Potency turn out when `COc1cccc(Cn2c(=O)cnc3cnc(N(C)C)nc32)c1` was run?
A: > 46 µM (inactive)

Q: With `CN(C)C(=O)c1ccc(-c2ccc3ncnc(Nc4ccc(F)cc4)c3c2)cc1` as the compound, how does the Potency read?
A: > 46 µM (inactive)

Q: How did the Potency turn out when `CN1CCN(c2nc(-c3ccoc3)nc3ccccc23)CC1` was run?
A: > 46 µM (inactive)

Q: How did the Potency turn out when `CN(C)c1nc(-c2cccc(NS(C)(=O)=O)c2)nc2ccccc12` was run?
A: > 46 µM (inactive)

Q: With `CN1CCN(c2nc(-c3cccnc3)nc3ccccc23)CC1` as the compound, how does the Potency read?
A: > 46 µM (inactive)

Q: Which Potency does the source give for `O=c1cnc2cnc(N3CCOCC3)nc2n1Cc1cccs1` here?
A: > 46 µM (inactive)

Q: For `COc1ccccc1CNc1ncncc1-c1ccccc1C(F)(F)F`, which Potency is on record?
A: > 46 µM (inactive)

Q: `O=c1cc(-c2ccc(O)c(O)c2)oc2cc(O[C@@H]3O[C@@H](CO)[C@@H](O)[C@@H](O)[C@H]3O)cc(O)c12` was tested. Which Potency did it give?
A: > 46 µM (inactive)

Q: `COc1ccccc1-c1nccc(N2CCN(C)CC2)n1` was tested. Which Potency did it give?
A: > 46 µM (inactive)

Q: Which Potency does the source give for `Cc1nc2cnc(N3CCOCC3)nc2n(CCc2ccccc2)c1=O` here?
A: > 46 µM (inactive)

Q: `COc1ccccc1CNc1ncnc2ccc(-c3ccc(C(=O)N(C)C)cc3)cc12` was tested. Which Potency did it give?
A: > 46 µM (inactive)

Q: Which Potency does the source give for `c1ccc2c(NCCN3CCOCC3)nc(-c3ccoc3)nc2c1` here?
A: > 46 µM (inactive)
